Records with an inconclusive call do not appear. A call without a number means that no potency is given here. The source made the active and inactive calls. Unless noted, the call rests on the fitted dose curve.
What was measured:
[1] = qHTS for Inhibitors of the Functional Ribonucleoprotein Complex (vRNP) of Lassa (LASV) Arenavirus: LASV Primary Screen - GLuc reporter signal (AID 1347082; calls by dose curve; tested in HEK293 reporter line; further: nearly all actives have a fitted effect of over 60% in size; further: potency means the concentration at half of the fitted maximal effect)
[2] = qHTS for Inhibitors of the Functional Ribonucleoprotein Complex (vRNP) of Lassa (LASV) Arenavirus: Viability assay - alamar blue signal for LASV Primary Screen (AID 1347083; calls by dose curve; tested in HEK293 reporter line; further: nearly all actives have a fitted effect of over 80% in size; further: potency means the concentration at half of the fitted maximal effect)
[3] = molecular target: Nucleoprotein (Lymphocytic choriomeningitis virus (strain Armstrong)) (UniProt P09992); experiment: qHTS for Inhibitors of the Functional Ribonucleoprotein Complex (vRNP) of Lymphocytic Choriomeningitis Arenaviruses (LCMV): LCMV Primary Screen - GLuc reporter signal (AID 1347086); further: series mostly up to about 57 µM; nearly all actives have a fitted effect of over 70% in size
Nucleoprotein (Lymphocytic choriomeningitis virus (strain Armstrong)), sequence (P09992 whole entry, looked up): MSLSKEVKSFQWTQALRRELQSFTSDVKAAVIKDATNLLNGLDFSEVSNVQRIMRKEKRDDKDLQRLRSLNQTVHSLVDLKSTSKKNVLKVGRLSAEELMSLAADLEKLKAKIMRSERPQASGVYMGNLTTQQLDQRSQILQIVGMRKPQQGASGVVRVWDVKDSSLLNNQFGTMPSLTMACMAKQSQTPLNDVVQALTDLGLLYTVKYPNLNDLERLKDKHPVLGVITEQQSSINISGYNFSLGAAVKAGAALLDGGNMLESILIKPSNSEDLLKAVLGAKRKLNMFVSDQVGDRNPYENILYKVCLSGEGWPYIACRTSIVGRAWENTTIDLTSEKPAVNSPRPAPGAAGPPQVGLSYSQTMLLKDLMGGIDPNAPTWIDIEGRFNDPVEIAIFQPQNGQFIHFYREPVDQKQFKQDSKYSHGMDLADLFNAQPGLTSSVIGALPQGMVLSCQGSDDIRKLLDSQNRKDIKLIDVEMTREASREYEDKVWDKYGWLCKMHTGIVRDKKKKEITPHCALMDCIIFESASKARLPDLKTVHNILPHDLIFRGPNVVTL

[4] = qHTS for Inhibitors of the Functional Ribonucleoprotein Complex (vRNP) of Lymphocytic Choriomeningitis Arenaviruses (LCMV): Viability assay - alamar blue signal for LCMV Primary Screen (AID 1347085; calls by dose curve; tested in HEK293 reporter line; further: nearly all actives have a fitted effect of over 80% in size; further: potency means the concentration at half of the fitted maximal effect)
[5] = qHTS of pediatric cancer cell lines to identify multiple opportunities for drug repurposing: Primary screen for A673 cells (AID 1347092; active means well fitted curve in the direction sought with a large enough effect; an effect the other way counts as inactive or inconclusive; further: potency means the concentration at half of the fitted maximal effect; nearly all actives have a fitted effect of over 45% in size)
Procedure, shortened: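 Cells are plated, rested 5 h, dosed by pintool, incubated 48 h, then lysed with CellTiter-Glo and read by luminescence. DMSO is the neutral control; bortezomib at 2.3 uM final is the positive control.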

[6] = qHTS of pediatric cancer cell lines to identify multiple opportunities for drug repurposing: Primary screen for SK-N-MC cells (AID 1347093; active means well fitted curve in the direction sought with a large enough effect; an effect the other way counts as inactive or inconclusive; further: potency means the concentration at half of the fitted maximal effect)
Procedure, shortened: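 Metabolically active cells were quantified by ATP-dependent luminescence (CellTiter-Glo, 15 min at room temperature) following 48 h treatment. Cells had been plated at 500-1,000 per well and settled for 5 h beforehand.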

[7] = qHTS of pediatric cancer cell lines to identify multiple opportunities for drug repurposing: Primary screen for BT-37 cells (AID 1347094; active means well fitted curve in the direction sought with a large enough effect; an effect the other way counts as inactive or inconclusive; further: potency means the concentration at half of the fitted maximal effect)
Procedure, shortened: (§1)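 Readout: CellTiter-Glo luminescence, 48 h treatment. Controls DMSO (neutral) and bortezomib 2.3 µM final (positive). Potency and efficacy taken from primary-screen concentration-response curves.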

[8] = qHTS of pediatric cancer cell lines to identify multiple opportunities for drug repurposing: Primary screen for U-2 OS cells (AID 1347096; active means well fitted curve in the direction sought with a large enough effect; an effect the other way counts as inactive or inconclusive; further: nearly all actives have a fitted effect of over 50% in size; further: potency means the concentration at half of the fitted maximal effect)
Procedure, shortened: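 Viability after 48 h compound treatment at 37C, 500-1,000 cells/well, read as ATP luminescence with CellTiter-Glo. Primary screens used 11-point (MIPE, 0.78 nM-46 µM) or 8-point (NPC, 0.59 nM-46 µM) final concentrations; follow-up screens used 11-point dilutions.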

[9] = qHTS of pediatric cancer cell lines to identify multiple opportunities for drug repurposing: Primary screen for Saos-2 cells (AID 1347097; active means well fitted curve in the direction sought with a large enough effect; an effect the other way counts as inactive or inconclusive; further: potency means the concentration at half of the fitted maximal effect; nearly all actives have a fitted effect of over 40% in size)
Procedure, shortened: as §1

[10] = qHTS of pediatric cancer cell lines to identify multiple opportunities for drug repurposing: Primary screen for SJ-GBM2 cells (AID 1347091; active means well fitted curve in the direction sought with a large enough effect; an effect the other way counts as inactive or inconclusive; further: potency means the concentration at half of the fitted maximal effect)
Procedure, shortened: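 Viability measured as metabolically active cells via CellTiter-Glo luminescence following 48 hours of compound exposure, 11-point dilutions in confirmatory testing. 500-1,000 cells/well plated 5 hours before dosing; controls were DMSO and 2.3 µM bortezomib.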

[11] = qHTS of pediatric cancer cell lines to identify multiple opportunities for drug repurposing: Primary screen for NB-EBc1 cells (AID 1347095; active means well fitted curve in the direction sought with a large enough effect; an effect the other way counts as inactive or inconclusive; further: potency means the concentration at half of the fitted maximal effect)
Procedure, shortened: as §1

## CNS(=O)(=O)Cc1ccc2[nH]cc(CCN(C)C)c2c1
[1]
  Potency: inactive
[2]
  Potency: inactive
[3]
  Potency: inactive

## NCCC(O)(P(=O)(O)O)P(=O)(O)O
[1]
  Potency: inactive
[2]
  Potency: inactive
[4]
  Potency: inactive
[3]
  Potency: inactive

## Cc1nc(-c2ccc(OCC(C)C)c(C#N)c2)sc1C(=O)O
[1]
  Potency: inactive
[2]
  Potency: inactive
[4]
  Potency: inactive
[3]
  Potency: inactive

## CN(C)CC[C@@H](c1ccc(Br)cc1)c1ccccn1
[1]
  Potency: inactive
[2]
  Potency: inactive
[4]
  Potency: inactive
[3]
  Potency: inactive

## CO[C@]12CC[C@@]3(C[C@@H]1[C@](C)(O)C(C)(C)C)[C@@H]1Cc4ccc(O)c5c4[C@@]3(CCN1CC1CC1)[C@H]2O5
[1]
  Potency: inactive
[2]
  Potency: inactive
[5]
  Potency: 48.1 µM (active)
[6]
  Potency: 30.3 µM (active)
[7]
  Potency: 39.6 µM (active)
[8]
  Potency: 38.2 µM (active)
[9]
  Potency: 30.3 µM (active)

## CCN(C)C(=O)Oc1cccc([C@H](C)N(C)C)c1
[1]
  Potency: inactive
[2]
  Potency: inactive
[4]
  Potency: inactive
[3]
  Potency: inactive

## Cc1ccc(NC(=O)c2ccc(CN3CCN(C)CC3)cc2)cc1Nc1nccc(-c2cccnc2)n1
[1]
  Potency: inactive
[4]
  Potency: inactive

## Nc1ncn([C@@H]2O[C@H](CO)[C@@H](O)[C@H]2O)c(=O)n1
[1]
  Potency: inactive
[4]
  Potency: inactive

## O=C1CCC(N2C(=O)c3ccccc3C2=O)C(=O)N1 (stereo unspecified)
[1]
  Potency: inactive
[2]
  Potency: inactive
[4]
  Potency: inactive
[3]
  Potency: inactive

## O=C(c1ccc(OCCN2CCCCC2)cc1)c1c(-c2ccc(O)cc2)sc2cc(O)ccc12
[1]
  Potency: inactive
[4]
  Potency: inactive

## Cc1onc(-c2c(Cl)cccc2Cl)c1C(=O)N[C@@H]1C(=O)N2[C@@H]1SC(C)(C)[C@@H]2C(=O)O
[1]
  Potency: inactive
[2]
  Potency: inactive
[4]
  Potency: inactive
[3]
  Potency: inactive

## CCCCc1ncc(/C=C(\Cc2cccs2)C(=O)O)n1Cc1ccc(C(=O)O)cc1
[1]
  Potency: inactive
[2]
  Potency: inactive
[4]
  Potency: inactive
[3]
  Potency: inactive

## CNC(=O)c1cc(Oc2ccc(NC(=O)Nc3ccc(Cl)c(C(F)(F)F)c3)cc2)ccn1
[1]
  Potency: 38.5 µM (active)
[4]
  Potency: 17.2 µM (active)

## CC[C@H](C)C(=O)O[C@H]1C[C@@H](C)C=C2C=C[C@H](C)[C@H](CC[C@@H]3C[C@@H](O)CC(=O)O3)[C@H]21
[1]
  Potency: inactive
[2]
  Potency: inactive
[3]
  Potency: inactive

## CC(C)(C)NC(=O)[C@H]1CC[C@H]2[C@@H]3CC[C@H]4NC(=O)C=C[C@]4(C)[C@H]3CC[C@]12C
[1]
  Potency: inactive
[2]
  Potency: inactive
[3]
  Potency: inactive

## Cc1cn([C@H]2C=C[C@@H](CO)O2)c(=O)[nH]c1=O
[1]
  Potency: inactive
[2]
  Potency: inactive
[4]
  Potency: inactive
[3]
  Potency: inactive

## CCc1nc(N)nc(N)c1-c1ccc(Cl)cc1
[1]
  Potency: inactive
[2]
  Potency: 38.5 µM (active)
[4]
  Potency: 7.69 µM (active)
[3]
  Potency: inactive

## CN1CCC[C@@H]1CCO[C@](C)(c1ccccc1)c1ccc(Cl)cc1
[1]
  Potency: inactive
[4]
  Potency: inactive

## O=C(C1CCCCC1)N1CC(=O)N2CCc3ccccc3C2C1 (stereo unspecified)
[1]
  Potency: inactive
[4]
  Potency: inactive
[3]
  Potency: inactive

## Clc1ccc2c(c1)C(N1CCNCC1)=Nc1ccccc1O2
[1]
  Potency: inactive
[2]
  Potency: inactive
[4]
  Potency: inactive
[3]
  Potency: inactive

## CO[C@@]12[C@H](COC(N)=O)C3=C(C(=O)C(C)=C(N)C3=O)N1C[C@@H]1N[C@@H]12
[1]
  Potency: inactive
[3]
  Potency: inactive

## CC1(CN2CCC(n3c(=O)[nH]c4ccccc43)CC2)OCc2ccccc2-n2cccc21 (stereo unspecified)
[1]
  Potency: inactive
[4]
  Potency: inactive
[3]
  Potency: inactive

## CN(Cc1cnc2nc(N)nc(N)c2n1)c1ccc(C(=O)N[C@@H](CCC(=O)O)C(=O)O)cc1
[1]
  Potency: inactive
[4]
  Potency: inactive
[3]
  Potency: inactive

## CCCC(CCC)C(=O)O
[1]
  Potency: inactive
[3]
  Potency: inactive

## N=C(N)c1ccc(OCCCCCOc2ccc(C(=N)N)cc2)cc1
[2]
  Potency: 38.5 µM (active)

## NC12CC3CC(CC(C3)C1)C2
[1]
  Potency: inactive
[4]
  Potency: inactive
[3]
  Potency: inactive

## C[C@@H]1[C@@H](CC(C[C@H]2O[C@@H]3O[C@]4(C)CC[C@@H]5[C@H](C)CC[C@@H]([C@H]2C)[C@@]35OO4)C[S+](=O)([O-])c2ccc(COC(=O)N(C)C)cc2)O[C@@H]2O[C@]3(C)CC[C@H]4[C@H](C)CC[C@@H]1[C@@]24OO3 (stereo partly specified)
[4]
  Potency: inactive
[3]
  Potency: inactive
[10]
  Potency: 0.469 µM (active)
[6]
  Potency: 0.372 µM (active)
[7]
  Potency: 0.485 µM (active)
[11]
  Potency: 0.418 µM (active)
[8]
  Potency: inactive
[9]
  Potency: 0.118 µM (active)

— PubChem BioAssay (NCATS)
